# Screening data (PubChem)
# Ecoli rRNA inh – selective bacterial rRNA inhibition in E. coli; E. coli WT GFP vs humanized-ribosome RFP mutants, fluorescence, 24 h; hits give low values; DMSO median 0, no signal -100; AID 720706; actives 1.6% (n = 350,000); GFP signal change (wild-type ribosome), % (concentration not given with the values);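 active means significant combined selectivity score with lowered wild-type GFP, culture density cut under 30%, mutant RFP and density less affected; inactive means any of these conditions unmet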
# ERAP1 HTS inh – blocks human ERAP1 aminopeptidase activity. Q9NZ08. recombinant ERAP1, Leu-AMC fluorescence, 60 min. inhibition, % at 10.7 µM. actives 0.15% (n = 340,000). AID 652197;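 active means mean replicate inhibition of at least 30%, or all replicates individually reaching that 30% level; inactive means mean below 30% and not every replicate reaching it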;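 further: 0% = neutral control wells and 100% = L-leucinethiol positive control wells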
# Target sequence (Q9NZ08 whole entry, looked up): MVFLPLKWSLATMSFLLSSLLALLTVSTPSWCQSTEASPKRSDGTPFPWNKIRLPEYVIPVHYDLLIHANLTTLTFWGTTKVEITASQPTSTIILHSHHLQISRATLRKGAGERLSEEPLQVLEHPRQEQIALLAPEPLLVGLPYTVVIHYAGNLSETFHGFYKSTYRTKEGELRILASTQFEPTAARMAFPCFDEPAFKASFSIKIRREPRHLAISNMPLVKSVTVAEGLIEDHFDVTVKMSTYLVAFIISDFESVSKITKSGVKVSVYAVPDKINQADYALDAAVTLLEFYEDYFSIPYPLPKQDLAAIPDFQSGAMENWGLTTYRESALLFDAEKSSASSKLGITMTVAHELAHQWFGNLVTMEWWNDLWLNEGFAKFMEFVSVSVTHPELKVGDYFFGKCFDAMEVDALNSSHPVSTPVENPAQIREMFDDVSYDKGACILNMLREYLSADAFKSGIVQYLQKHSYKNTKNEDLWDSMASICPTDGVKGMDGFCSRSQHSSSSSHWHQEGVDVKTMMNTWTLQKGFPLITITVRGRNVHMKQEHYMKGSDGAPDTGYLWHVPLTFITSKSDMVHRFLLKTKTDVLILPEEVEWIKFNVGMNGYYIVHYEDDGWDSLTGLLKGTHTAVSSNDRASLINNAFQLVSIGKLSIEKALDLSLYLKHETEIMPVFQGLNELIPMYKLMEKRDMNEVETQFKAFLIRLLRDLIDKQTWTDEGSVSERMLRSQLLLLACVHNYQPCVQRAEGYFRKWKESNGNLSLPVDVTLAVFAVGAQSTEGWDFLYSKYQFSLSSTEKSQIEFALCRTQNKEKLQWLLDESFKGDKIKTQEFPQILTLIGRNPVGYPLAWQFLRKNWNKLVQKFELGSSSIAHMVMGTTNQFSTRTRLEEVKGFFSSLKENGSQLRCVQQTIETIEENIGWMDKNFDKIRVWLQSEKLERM
# PvdQ acylase – P. aeruginosa PvdQ acylase inhibition; purified PvdQ acylase, fluorescence plate reader; inhibition, % at 10 µM; actives 0.063% (n = 340,000); AID 488965; in the data active means inhibition above about 30%, passing the limit was not always enough;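 further: 0% = vehicle neutral wells and 100% = reference inhibitor wells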
# ARNT TACC3 PPI – disruptors of human ARNT/TACC3 interaction; actives 0.66% (n = 390,000); AlphaScreen His-ARNT PAS-B/GST-TACC3 binding, luminescence; TACC3 fragment carries E629A point mutation; inhibition, % at 9.99 µM;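 active means mean inhibition of replicates at least 50% and at least half of replicates each reaching 50%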;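 further: 0% = complete ARNT plus TACC3 wells and 100% = ARNT alone without TACC3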
# F508del corr – correctors of CFTR F508del function in bronchial epithelial cells | CFBE cells, YFP halide quenching; stimulated with forskolin plus potentiator P3; % fluorescence drop versus neutral controls | activity (quench increase), % at 7.58 µM | actives 0.36% (n = 350,000) | AID 720511;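 active means mean added fluorescence quench of at least 8% versus neutral control, with both replicates also reaching 8%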;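 further: cells transiently co-express mutant CFTR-F508del with the halide-sensitive YFP; corrector assay measuring rescue of mutant channel to the surface after 24 h compound exposure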
# * marks the source's active call; other numbers are inactive results; . = no result given. Only some compounds are listed: those with a hit (about 2.1% of all), similar ones and a draw of the others.
SMILES,Ecoli rRNA inh,ERAP1 HTS inh,PvdQ acylase,ARNT TACC3 PPI,F508del corr
CCC(=O)N1CCc2cc(Br)cc(S(=O)(=O)N(C)c3ccc(OC)cc3OC)c21,-30*,-3,-4,-1,3
COc1ccc(NC(=O)Nc2ccc3c(c2)C(=O)N([C@@H](C)CO)C[C@@H](C)[C@H](CN(C)C(=O)Nc2ccccc2)O3)cc1,-1,0,.,-11,-2
CN(C)C(=O)c1ccc(N=Nc2c(O)c3ccccc3[nH]c2=O)cc1,-21*,-4,5,17,-3
C[C@@H]1CN([C@@H](C)CO)C(=O)c2cc(C#CC3(O)CCCC3)cnc2O[C@@H]1CN(C)C(=O)C1CCOCC1,1,13,.,-1,-2
CC(=O)c1cccc(NC(=O)NCCc2ccc(Cl)cc2)c1,1,-1,7,0,2
CC(=O)Nc1ccc(S(=O)(=O)N2c3ccc(F)cc3CCC2C)cc1 (stereo not given),-35,3,5,-2,0
Cc1c2cc[n+](CCN3CCCCC3)cc2c(C)c2c1[nH]c1ccc(O)cc12,.,.,-8,49*,.
COc1ccc(-c2ncncc2-c2csc(C)n2)c(O)c1OC,.,.,-2,7,.
CN(C)C(=O)[C@H]1[C@H](CO)[C@H]2Cn3c(ccc(C4=CCCC4)c3=O)[C@@H]1N2Cc1ccccn1,2,3,.,.,-1
CO[C@@H]1CN(C)C(=O)c2ccc(NC(=O)c3cnccn3)cc2OC[C@@H](C)N(C(=O)C2CC2)C[C@H]1C,2,0,.,-1,0
COc1ccccc1N1CCN(C(=O)CCc2nnc3ccc(N4CCC(C)CC4)nn23)CC1,-23*,0,-4,1,-1
CN(C)C(=O)c1ccc(-c2ccc([C@@H]3[C@H](C#N)N[C@H]3CO)cc2)cc1,8,-1,.,.,0
CN=C1S/C(=C\c2ccc(SC)cc2)C(=O)N1C,2,0,48*,12,-1
CC(C)(C)c1ccc(C(=O)c2cn[nH]c2-c2ccccc2O)cc1,-22*,1,-18,-1,2
Cc1ccc(NC(=O)NNC(=O)COc2ccc([N+](=O)[O-])cc2)cc1C,7,-3,-12,-30,6
CCOc1ccc(-c2nnc(-c3cccs3)o2)cc1OCC,.,.,-21,-1,.
COc1ccc2c3c(n(C)c2c1)[C@@H](CO)N(C(=O)c1ccccc1)CC31CN(C(=O)c2ccccc2)C1,-4,4,.,.,-3
COc1ccc(NC(=O)N(C)C[C@H]2Oc3c(cccc3N(C)C)C(=O)N([C@H](C)CO)C[C@H]2C)cc1,-2,4,.,-1,8.1*
C[C@@H]1CCCCO[C@H](CN(C)Cc2ccc(C(=O)O)cc2)[C@@H](C)CN([C@@H](C)CO)C(=O)c2cc(NC(=O)Nc3ccccc3)ccc2O1,-2,-6,.,21,-3
O=C(C[C@H]1CC[C@@H]2[C@H](COC[C@@H](O)CN2S(=O)(=O)c2ccccc2)O1)Nc1ccc(-c2ccccc2)cc1,4,1,.,10,8.3*
Cn1cc(CN2CCN(c3ccc(Cl)cn3)CC2)c(-c2ccccc2F)n1,-8,.,1,2,1
COc1cc(NC(=O)c2ccc([N+](=O)[O-])o2)ccc1NC(=O)c1ccco1,-22*,1,-7,-5,-3
CCN(CC(=O)Nc1c(F)cccc1F)C(=O)C1CC1,5,1,-16,.,8.4*
C[C@H](CO)N1C[C@H](C)[C@@H](CN(C)C(=O)Nc2ccc3c(c2)OCO3)Oc2ccc(NC(=O)Cc3cn(C)c4ccccc34)cc2CC1=O,-1,-4,.,-11,0
C[C@H](CO)N1C[C@H](C)[C@@H](CN(C)Cc2ccc(C(=O)Nc3ccccc3N)cc2)Oc2ccc(N(C)C)cc2CC1=O,-1,1,.,45*,0
SMILES,Ecoli rRNA inh,ERAP1 HTS inh,PvdQ acylase,ARNT TACC3 PPI,F508del corr
Cc1ccc(S(=O)(=O)Nc2ccc3c(c2)C(=O)N([C@H](C)CO)C[C@H](C)[C@@H](CN(C)S(=O)(=O)c2ccc(Cl)cc2)OCCCC[C@@H](C)O3)cc1,1,.,.,-2,2
O=C(Cc1cccc(NC(=O)C2CCN(C(=O)C3CCCC3)CC2)c1)Nc1cccc(C(=O)N2CCCC2)c1,-21*,.,-10,-3,0
COc1ccc(OCC(=O)N2CCc3ccccc3C2)cc1,4,-1,-8,-2,-1
COc1cccc(CNS(=O)(=O)c2cc(CN3C(=O)c4cccnc4C3=O)ccc2OC)c1,0,3,9,50*,0
O=C(N[C@H]1CC[C@@H](CC(=O)N2CCc3ccccc3C2)O[C@@H]1CO)C1CCC1,0,0,.,-32,2
COCC(=O)Nc1ccc2c(c1)[C@H]1C[C@H](CC(=O)NCCc3ccccc3)O[C@@H](CO)[C@H]1O2,1,9,.,4,-9
Cc1ccsc1/C=N/Nc1nc(=O)[nH]nc1C,11,-1,-7,64*,1
